Assay outcomes as filed in PubChem BioAssay.
Shown is part of a subset that was picked to be rich in hits.
ALOX12 inh: ALOX12 (human) lipoxygenase inhibition | purified 12hLO, xylenol orange hydroperoxide absorbance | Potency, µM (top dose mostly 108 µM), for inactives: at the highest dose activity change, negative = inhibition, hits mostly inhibitors | actives 1.1% (n = 580,000) | AID 1671190; further: potency means the concentration at half of the fitted maximal effect
Target sequence (P18054 whole entry, looked up): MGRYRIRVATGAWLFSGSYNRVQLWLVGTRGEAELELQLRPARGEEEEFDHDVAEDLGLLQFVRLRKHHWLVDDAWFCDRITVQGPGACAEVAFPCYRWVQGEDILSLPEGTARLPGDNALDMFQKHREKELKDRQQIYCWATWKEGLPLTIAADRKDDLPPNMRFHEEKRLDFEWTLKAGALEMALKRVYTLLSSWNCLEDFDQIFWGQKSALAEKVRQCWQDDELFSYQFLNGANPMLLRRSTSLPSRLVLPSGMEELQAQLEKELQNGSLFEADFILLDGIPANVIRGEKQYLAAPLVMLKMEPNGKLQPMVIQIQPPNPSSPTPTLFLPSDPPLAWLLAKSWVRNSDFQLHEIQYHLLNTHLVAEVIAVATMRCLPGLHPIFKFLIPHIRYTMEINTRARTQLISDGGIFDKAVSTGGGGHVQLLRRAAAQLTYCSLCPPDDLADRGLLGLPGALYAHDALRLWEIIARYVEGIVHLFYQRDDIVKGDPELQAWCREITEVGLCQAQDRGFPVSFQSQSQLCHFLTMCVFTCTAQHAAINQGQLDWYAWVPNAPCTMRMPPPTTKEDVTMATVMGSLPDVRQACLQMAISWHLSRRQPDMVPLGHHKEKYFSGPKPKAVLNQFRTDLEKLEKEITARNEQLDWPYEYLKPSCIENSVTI
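Purified human 12hLO (150 nM final) in 25 mM Hepes, 0.01% Triton X-100, pH 7.0 was preincubated 15 min at room temperature with compound. Then 40 uM arachidonic acid was added, 30 min. Hydroperoxide was read by Fe-XO absorbance ratio 573/405 nm.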
DT40 TDP1 CPT: growth inhibition of DT40 Tdp1-/-;hTDP1 cells with camptothecin (screen for TDP1 inhibitors); chicken DT40 Tdp1-/-;hTDP1 cells + 20 nM CPT, ATP luminescence, 48 h; Potency, µM (titrated, usually from 46.2 µM), for inactives: at the top dose activity change, negative = growth inhibition, most hits filed as inhibitors; actives 12% (n = 420,000); AID 686979; further: potency means the concentration at half of the fitted maximal effect; nearly all actives have a fitted effect of over 55% in size
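Chicken DT40 Tdp1-/- cells complemented with human TDP1, 400 cells/well, exposed to compounds plus 20 nM camptothecin for at least 48 h at 37 C; viability read as ATP content by CellTiter-Glo luminescence.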
IL-1B inflam inh: inflammasome signaling inhibition, IL-1 beta readout; THP-1 LPS/ATP IL-1B secretion, AlphaLISA, 16 h; active compounds read low; activity change, % at 57.5 µM; actives 4.7% (n = 360,000); AID 743279; in the data active means activity change below about -50%; inconclusive means mostly about -30% to -49%
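Secreted IL-1B measured by AlphaLISA bead assay after 16 h compound exposure of THP-1 cells; compounds (final up to 57.5 uM) added 1 h before LPS (250 ng/mL) and ATP (1.25 mM) stimulation; lower signal means less secretion.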
HT1080 IDH1KD tx: kills HT-1080 cells with IDH1 knockdown; Potency, µM (top dose mostly 46.1 µM), without a hit: at the highest dose activity, negative = toxicity, hits mostly cytotoxic; AID 686971; HT-1080 IDH1 knockdown viability, ATP luminescence, 48 h; actives 2% (n = 360,000);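 further: potency means the concentration at half of the fitted maximal effect; 0% = DMSO wells and -100% = cell-free medium wells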
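Assay cells: HT-1080 with IDH1 knockdown, 750 per well, RPMI/5% FBS. Exposure: 48 h at 37 °C following 2 h pre-incubation. Read: CellTiter-Glo luminescence; fitted concentration-response, curve class assigned.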
DT40 TDP1 no CPT: qHTS for Inhibitors of human tyrosyl-DNA phosphodiesterase 1 (TDP1): qHTS in cells in absence of CPT; DT40 Tdp1-/- hTDP1 cells, no CPT, ATP luminescence, 48 h; Potency, µM (doses to about 46.2 µM), without a hit: at the top dose activity change, negative = growth inhibition, usual class: inhibitors; actives 15% (n = 420,000); AID 686978, 2013; further: potency means the concentration at half of the fitted maximal effect; nearly all actives have a fitted effect of over 55% in size
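Chicken DT40 Tdp1-/- cells complemented with human TDP1, screened without camptothecin (DMSO vehicle only), 400 cells/well. Compounds pin-transferred, cells incubated at 37 °C for at least 48 hr. Growth read as ATP-dependent luminescence (CellTiter-Glo, 30 min at RT).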
HT1080-NT tox: kills 2HG-producing HT-1080-NT fibrosarcoma cells; HT-1080-NT fibrosarcoma viability, CellTiter-Glo ATP luminescence, 48 h; Potency, µM (highest dose often 46.1 µM), for the others: at the top dose activity, negative = less viability, usual class: cytotoxic; AID 686970; actives 1.6% (n = 360,000);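 further: NT is the 2HG producing partner of a matched IDH1 knockdown line; potency means the concentration at half of the fitted maximal effect; 0% = DMSO-treated cells and -100% = media-only wells without cells; nearly all actives have a fitted effect of over 55% in size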
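Toxicity toward the 2HG-producing NT line was scored as %Activity, normalised to DMSO and no-cell wells, from CellTiter-Glo luminescence after 48 hours' treatment.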
An asterisk follows results filed as active; ? = inconclusive; . = no result shown; [ ] = another dose, or the depositor's remark. Unless noted, the call rests on the fitted dose curve; in most records, active means well fitted curve in the direction sought with a large enough effect; inconclusive means small, poorly fitted or top-dose-only effect, or another doubt; inactive means no such curve, though single readings can be large; an effect the other way counts as inactive or inconclusive. Unless noted, on the % scale 0 is the no-effect control and ±100 the full control effect.

SMILES	ALOX12 inh	DT40 TDP1 CPT	IL-1B inflam inh	HT1080 IDH1KD tx	DT40 TDP1 no CPT	HT1080-NT tox
CCOC(=O)C1CCN(C(=O)c2nn(-c3ccc(OC)c(Cl)c3)c(=O)c3c2c2ccccc2n3C)CC1	-24%	21µM*	.	.	15µM*	.
CCOc1ccc(C(=O)N/N=C(\c2ccccc2)c2ccccn2)cc1	-5%	2.1µM*	-100*	2.3µM*	2.9µM*	?
Cn1c(SCC(=O)NCc2ccco2)nnc1-c1c[nH]c2ccccc12	25%	21µM*	10	1%	-23%	0%
COc1cccc(/C=N/NC(=O)CNC(=O)COc2cccc(C)c2)c1O	-6%	7.3µM*	229	23µM*	18µM*	?
Cc1ccc(-c2cc(C(=O)Nc3cccnc3)c3ccccc3n2)o1	10µM*	16µM*	8	?	?	?
O=C(Nc1ccc(Cl)cc1)C1CCCCN1S(=O)(=O)c1ccccc1 (configuration not stated)	?	?	-10	?	7.3µM*	?
CCCCN(CCCC)S(=O)(=O)c1ccc(NC(=O)c2ccc([N+](=O)[O-])cc2Cl)cc1	0%	?	0	?	21µM*	-30%
Nc1c2c(nc3ccccc13)N(c1ccccc1)CC2	?	15µM*	-9	-14%	?	-13%
COc1ccccc1N1CCN(C(=O)C2CCC(CNS(=O)(=O)c3ccc(NC(C)=O)cc3)CC2)CC1 (configuration not stated)	-16%	?	3	-12%	-15%	-16%
CC1(C(=O)Nc2ccc3c(c2)OCO3)Cc2c(-c3cccc(C(N)=O)c3)ccnc2O1 (configuration not stated)	-5%	2.9µM*	15	3.7µM*	4.1µM*	?
CN(C(=O)Cn1nc(Cc2ccncc2)c2ccccc2c1=O)c1ccccc1F	-8%	.	.	.	.	.
CCCCNc1ncnc2c1nnn2C	-24%	5%	.	.	-6%	.
CC(C)CCC(=O)NC1CCN(c2cnn(C)c(=O)c2)CC1	17%	.	.	.	.	.
C=CCC[C@@H](Cc1ccc(F)cc1)C(=O)OC[C@@H](Cc1c[nH]c2ccccc12)NC(=O)[C@@H](CC=C)CC(=O)N(CCO)Cc1ccccc1	-12%	?	-19	?	23µM*	?
CCN(CC)C(CNC(=O)c1n[nH]c(=O)c2ccccc12)c1ccccc1 (configuration not stated)	27%	.	.	.	.	.
Cc1ccc2nc(-c3ccc(NC(=O)COC(=O)c4ccc(Br)o4)cc3)sc2c1	-4%	?	28	?	?	?
O=C(Nc1ccc(F)c(F)c1)c1oc2ccccc2c1NC(=O)C1CCCO1 (configuration not stated)	-13%	?	27	-5%	5.2µM*	-23%
Cc1cc(C(=O)N2C[C@@H](CO)[C@H](c3ccncc3)C2)on1	24%	.	.	.	.	.
C#CCNC(=O)C1CCN(C(=O)C2CN(c3cccc(OC)c3)C(=O)N2)C1 (configuration not stated)	60%	.	.	.	.	.
COc1cc(NC(=O)c2ccc([N+](=O)[O-])o2)ccc1NC(=O)c1cccs1	5%	2.3µM*	-90*	-19%	3.7µM*	-15%
CC(Cn1cncn1)C(=O)N1CCc2onc(-c3ccc(F)c(F)c3)c2C1 (configuration not stated)	31%	.	.	.	.	.
COc1ccc(N(Cc2cc3cc(OC)ccc3[nH]c2=O)S(=O)(=O)c2ccc(NC(C)=O)cc2)cc1	-17%	16µM*	6	.	8.2µM*	.
CCn1nc(C)c2c(-c3ccccc3)cc(=O)n(C(C)C(=O)Nc3ccc(OC)c(OC)c3)c21 (configuration not stated)	?	10µM*	.	.	16µM*	.
CC(C)CCN1CCc2c(n(Cc3cccnc3)n(CCc3ccccc3)c2=O)C1	2%[176 µM]	.	.	.	.	.
Cc1ccc2nc(N3CCN(C4CCCCC4)CC3)c(-n3nc(C)cc3C)nc2c1	-1%	.	.	.	.	.
SMILES	ALOX12 inh	DT40 TDP1 CPT	IL-1B inflam inh	HT1080 IDH1KD tx	DT40 TDP1 no CPT	HT1080-NT tox
COc1cccc(C(=O)Nc2nc3ccc(S(=O)(=O)N4CCCC4)cc3s2)c1	-19%	4.6µM*	.	.	5.2µM*	.
Nc1cccc(NC(=O)c2ccco2)c1	18%	5%	3	2%	-1%	3%
CCCCNC(=O)C[C@@H]1C[C@@]2(C(=O)OC)CCCCC=C2N(Cc2cccc3ccccc23)C1=O	-1%	?	-22	?	?	?
Cc1ccc(-c2nn3c(C)nnc3c3ccccc23)cc1S(=O)(=O)NCC(C)O (configuration not stated)	-3%	?	.	.	-59%	.
CN(Cc1ccccc1)C(=O)c1ncn(C)c1C(=O)N(C)Cc1ccccc1	?	-12%	16	8%	-25%	0%
CC(=O)OCC(COC(C)=O)(CN1C(=O)c2ccccc2C1=O)CN1C(=O)c2ccccc2C1=O	1%	.	.	.	.	.
COc1ccc(COc2cccc(C=O)c2)cc1	16%	3.7µM*	14	-12%	4.6µM*	-19%
CCCCCC(=O)Nc1cccc2ccccc12	-13%	-17%	17	6%	-1%	4%
Cc1cc2nc(-c3cccnc3SCC(=O)NC(C)C)[nH]c2cc1C	-1%	?	18	-15%	?	0%
COc1ccc(NC(=O)COc2ccccc2Cc2ccccc2)cc1S(N)(=O)=O	2%	21µM*	-6	-25%	15µM*	-9%
CCOC(=O)Cc1csc(NC(=O)COc2ccc(C)c(C)c2)n1	0%	-14%	24	6%	-21%	5%
FC(F)(F)c1ccc(N/N=C/c2cccc(Br)c2)nc1	-21%	.	.	.	.	.
COc1ccc(C2C3=C(CC(C)(C)CC3=O)Oc3ncn(Cc4ccco4)c(=N)c32)cc1 (configuration not stated)	12%	-18%	-60*	?	-28%	-6%[9.24 µM]
COc1cccc(Nc2nc3ccccc3c(=O)[nH]2)c1	-13%	-20%	0	0%	-30%	-10%
Cc1cccc(C(O)c2cnc(C)n2Cc2ccccc2)c1 (configuration not stated)	4%	?	19	-21%	18µM*	-2%
COc1ccc(CNC(=O)Cc2csc3nc(-c4ccc(F)cc4)cn23)cc1	-25%	21µM*	.	.	?	.
CC(C)CCNC(=O)CCCN1C(=O)c2ccccc2Sc2ncccc21	0%	15µM*	.	.	?	.
